Results from PubChem BioAssay (NCI).
Compounds without any hit were thinned out: in the full panel of roughly 79,000, 15% have a hit. Active and inactive are the calls of the source. No stated cut-off is given here; in the data, active means growth inhibition above about 70%; inactive means the rest.

Columns and labels:
[1] = NCI Yeast Anticancer Drug Screen. Data for the rad50 strain (AID 155);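 further: 0% = growth of vehicle-only cultures of the same strain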; conditions: S. cerevisiae rad50 strain growth inhibition; at 50.0 µM; active compounds read high
Method in brief: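 Growth of the mutant yeast was measured after compound exposure and referenced to vehicle-treated cultures.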

[2] = NCI Yeast Anticancer Drug Screen. Data for the mec2-1 strain (AID 157); conditions: S. cerevisiae mec2-1 strain, at 50.0 µM, active compounds read high
Method in brief: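 Growth inhibition is read against vehicle-treated controls after compound exposure of the mec2-1 yeast strain, which is defective in DNA damage repair or cell cycle control.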

[3] = NCI Yeast Anticancer Drug Screen. Data for the sgs1 mgt1 strain (AID 161);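 further: 0% = growth of cultures given vehicle only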; conditions: S. cerevisiae sgs1 mgt1 strain, at 50.0 µM, active compounds read high
Method in brief: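 Percent growth inhibition was derived by comparing compound-exposed mutant yeast with vehicle-exposed cultures. The strain carries alterations in DNA damage repair.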

[4] = NCI Yeast Anticancer Drug Screen. Data for the cln2 rad14 strain (AID 165);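 further: 0% = growth equal to vehicle treated cultures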; conditions: S. cerevisiae cln2 rad14 strain, at 50.0 µM, active compounds read high
Method in brief: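 Growth inhibition, relative to vehicle-treated controls, is the read-out. The test organism is a yeast strain with defined genetic alterations, cln2 rad14.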

[5] = NCI Yeast Anticancer Drug Screen. Data for the bub3 strain (AID 167); conditions: S. cerevisiae bub3 mutant strain, at 50.0 µM, active compounds read high
Method in brief: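 Whole-cell yeast assay. The mutant strain was incubated with compounds, and growth inhibition was determined by comparison with vehicle-treated cells.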

[6] = NCI Yeast Anticancer Drug Screen. Data for the mlh1 rad18 strain (AID 175); conditions: S. cerevisiae mlh1 rad18 strain growth inhibition; at 50.0 µM; active compounds read high
Method in brief: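 Cells of a genetically altered yeast strain, deficient in DNA damage repair, were treated with compound. Their growth was then compared with that of vehicle-treated cultures to give inhibition.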

Measured: growth inhibition

COc1cccc(NC(=O)CC(=O)N/N=C/c2ccc(N(CCC#N)CCC#N)c(I)c2)c1
inactive: [1] 29.6% | [2] 8.95% | [3] 7.7% | [4] 9.55% | [5] -5.55% | [6] 28.7%

COC(=O)c1nc(N)nc(C(=O)OC)c1C(=O)c1ccc(F)cc1
inactive: [1] 8.55% | [2] -1% | [3] -12.3% | [4] 5.35% | [5] 9.4% | [6] 20.6%

CCOC(=O)/C(C#N)=C/NC(N)=O
inactive: [1] -2.55% | [2] 3.05% | [3] -10.1% | [4] -10% | [5] 1.95% | [6] -12.6%

COC(=O)/C=C\CC(=O)OC
inactive: [1] 2.75% | [2] -5% | [3] -19.9% | [4] -5.05% | [5] -11% | [6] -0.65%

CN1C(=O)c2ccccc2NC(=O)C12O[C@@H]2c1cccc(O)c1 (stereo partly specified)
inactive: [1] 9% | [2] -0.55% | [3] 11.2% | [4] 8.9% | [5] 6.9% | [6] 8.05%

CNCCCc1cc(-c2ccc([N+](=O)[O-])cc2)n[nH]1
inactive: [1] -1.55% | [2] 0.5% | [3] -3.25% | [4] 12.6% | [5] 13.6% | [6] 6.6%

CCCCCCCCCCCC1=C(O)C(=O)C(I)=C(O)C1=O
inactive: [1] 63.2% | [2] 58.5% | [3] 63.1% | [4] 51.3% | [5] 14.4% | [6] 54.7%

CCCCCC(=O)C(CCCC)C(=O)OCC (stereo unspecified)
inactive: [1] -6.15% | [2] -0.1% | [3] -25.2% | [4] 2.6% | [5] -12% | [6] -33.5%

CCC(C)(O)CCC(C)(O)CC (stereo unspecified)
inactive: [1] 27.6% | [2] 5.4% | [3] 14.9% | [4] -14.7% | [5] 20% | [6] 9.25%

CC(=O)c1cc(C)c(C)cc1C
inactive: [1] -13.9% | [2] 7.6% | [3] -2.5% | [4] -12% | [5] 1.65% | [6] -12.5%

COc1ccc(OC)c2c(Nc3ccc(S(=O)(=O)O)c4cc(S(=O)(=O)O)cc(S(=O)(=O)O)c34)cc(C)nc12
inactive: [1] 2.5% | [2] -6.4% | [3] 9.25% | [4] 3.1% | [5] 6.8% | [6] 10.9%

COC1(OC)N=C(N)C2(C#N)C(C)=C3NCN(C)N=C3C12C#N (stereo unspecified)
inactive: [1] 8.15% | [2] 3.2% | [3] -44% | [4] -6.7% | [5] -33.8% | [6] -51%

C=C1/C=C/C=C(/C)C(=O)Nc2c(C=O)c(O)c3c4c(c(C)c(O)c3c2O)OC(C)(O/C=C/C(OC)C(C)C(OC(C)=O)C(C)C(O)C(C)C1O)C4=O (stereo unspecified)
inactive: [1] 24.1% | [2] 33.5% | [3] 16.4% | [4] 34.2% | [5] 20.4% | [6] 32.5%

CC1C(=O)N(c2ccccc2)C1c1ccccc1 (stereo unspecified)
inactive: [1] -18.6% | [2] -31.3% | [3] -11.9% | [4] -24.6% | [5] 2.95% | [6] -19.6%

Oc1cc2c(c3c(O)c4ccccc4c(O)c13)=NC1CCCCC1N=2 (stereo unspecified)
inactive: [1] 6.25% | [2] 9.6% | [3] 20.6% | [4] 7.6% | [5] 15.3% | [6] 40%

Cc1ccc(N(C)C(=O)Nc2ccccc2)c(C)c1
inactive: [1] 4.1% | [2] 3.6% | [3] 8.6% | [4] -20.6% | [5] 4.55% | [6] -12.8%

CN1C(=O)C(O)(c2c3c(c(C4(O)C(=O)N(C)c5ccccc54)c4c2OCO4)OCO3)c2ccccc21 (stereo unspecified)
inactive: [1] 0.45% | [2] -0.6% | [3] -28.2% | [4] -7.35% | [5] -5.2% | [6] 8.95%

CCNC(=O)OC1C=CS(=O)(=O)C1 (stereo unspecified)
inactive: [1] 5.25% | [2] -9.45% | [3] -0.45% | [4] -5.55% | [5] 7.95% | [6] -10.2%

Clc1cc(Br)c2c(Cl)ccnc2c1Br
inactive: [1] 35.6% | [2] -1.3% | [3] 7.5% | [4] -8.65% | [5] 0.85% | [6] 20%

Cc1csc2nc(-c3ccco3)nn12
inactive: [1] -3.2% | [2] -23.9% | [3] 4.55% | [4] 15.9% | [5] -13.3% | [6] 4.35%

COc1cc(C2c3cc4c(cc3C(OC(=O)C[n+]3ccccc3)C3COC(=O)C23)OCO4)cc(OC)c1OC (stereo unspecified)
inactive: [1] 28.7% | [2] -9.15% | [3] 1.7% | [4] -4.75% | [5] 18.8% | [6] 16.5%

Nc1c(Br)c(Br)cc2c1-c1ccc(Br)cc1C2
inactive: [1] 8.2% | [2] 3.75% | [3] -2.65% | [4] 8.75% | [5] 7.9% | [6] -4.7%

CC1(C)NNC(=S)NC1=O
inactive: [1] -11.7% | [2] -13.6% | [3] -7.65% | [4] 17.1% | [5] -15.6% | [6] -5.5%

COc1cc2c(c(OC)c1OC)-c1ccc(SC)c(=O)cc1C(N=C(NC1OCC(OC(C)=O)C(OC(C)=O)C1OC(C)=O)SN(NC(=O)OCc1ccccc1)C(=O)OCc1ccccc1)CC2 (stereo unspecified)
inactive: [1] 5.6% | [2] 10.4% | [3] 24.4% | [4] -11.7% | [5] -1.55% | [6] 32.3%

CC(C)(C)OC(=O)c1ccc(NCc2cc(O)ccc2O)cc1
active: [1] 87.4% | [2] 89% | [3] 90.8% | [4] 90.3% | [5] 88.5% | [6] 87.1%

CN(C)/N=C\c1ccc(C(=O)O)cc1
inactive: [1] -4.35% | [2] 25.6% | [3] 8.5% | [4] -11.9% | [5] 28.3% | [6] 22.9%

CC(C)N(CCCCO)C(C)C
inactive: [1] -0.75% | [2] -0.3% | [3] 14.2% | [4] 0.05% | [5] 2.7% | [6] 3.3%

S=c1nn[nH]n1C1CCCCC1
inactive: [1] 8.05% | [2] -14.3% | [3] -1.8% | [4] 4.1% | [5] 0.85% | [6] 9.95%

CCCCCC(C(C)=O)C(C)=O
inactive: [1] -17.5% | [2] -19.6% | [3] -15.1% | [4] 0.45% | [5] -15.8% | [6] -15.6%

CCOc1ccc(/C=C2\CCc3ccccc3C2=O)cc1
inactive: [1] 16.4% | [2] 16.6% | [3] 22.7% | [4] 20.9% | [5] 26.9% | [6] 21.6%

CC1CN(C(=S)Nc2cccc3ccccc23)CC(C)O1 (stereo unspecified)
inactive: [1] 19.4% | [2] 36.5% | [3] 44.9% | [4] 22% | [5] 44.8% | [6] 7.8%

CCCCCCNCc1cc(CNCCCCCC)c(O)c(CNCCCCCC)c1
inactive: [1] 4.5% | [2] 15.4% | [3] 18.4% | [4] -2.4% | [5] 1.4% | [6] 29.6%

N#C/C(=C/c1ccc(Cl)cc1)C(=O)O
inactive: [1] 6.35% | [2] -2.35% | [3] -13.3% | [4] 6.35% | [5] -0.15% | [6] 21.1%

CCC(=O)Oc1ccc(OCc2ccccc2)cc1
inactive: [1] -28.3% | [2] -57.8% | [3] -31.4% | [4] -4% | [5] -16.9% | [6] -25.9%

CC(=O)N(CCCCNC(=O)C(F)(F)F)CCCNC(=O)C(F)(F)F
inactive: [1] 2.7% | [2] -6.5% | [3] 6.55% | [4] 5.15% | [5] -26.8% | [6] -58.5%

CC(C)N1COC(c2ccccc2)C1 (stereo unspecified)
inactive: [1] 6.05% | [2] 0.35% | [3] -19.1% | [4] -17.9% | [5] -24.9% | [6] -26.1%

COC(=O)/C(N=Nc1cccc(C)c1)=C(\C)O
inactive: [1] 8.65% | [2] 5.65% | [3] 5.3% | [4] 19.9% | [5] 9.8% | [6] -2.7%

CN(NC(=O)c1ccccc1)C(=O)c1ccccc1
inactive: [1] 15.6% | [2] 7.4% | [3] 11.6% | [4] -15% | [5] 6.05% | [6] 3.75%

O=c1[nH]ncc2ccccc12
inactive: [1] -3.1% | [2] -16.2% | [3] -3.95% | [4] -53.5% | [5] -4.75% | [6] -2.45%

CC(=O)/C(C)=C\c1ccc(C(C)C)cc1
inactive: [1] 8.85% | [2] -12.7% | [3] -10.9% | [4] -7.2% | [5] 10.9% | [6] -1.55%

C#CCOC(=O)C(N)CS (stereo unspecified)
inactive: [1] -6.95% | [2] -20.3% | [3] -13.6% | [4] 9.8% | [5] -4.4% | [6] -13.7%
